Measurements as given in PubChem BioAssay (NCI).
Compounds without any hit were thinned out: in the full panel of roughly 79,000, 15% have a hit. A number with no mark means an inactive call. The source made the active and inactive calls. No stated cut-off is given here; in the data, active means growth inhibition above about 70%; inactive means the rest.

Assay: NCI Yeast Anticancer Drug Screen. Data for the rad18 strain (AID 177)
Details: S. cerevisiae rad18 mutant growth inhibition, stronger effect = higher value
Procedure: Growth inhibition of yeast strains with defined genetic alterations is measured as a screen for potential anti-cancer activity. Selected strains with alterations in DNA damage repair or cell cycle control were exposed to compounds and growth inhibition was measured relative to vehicle treated controls. The strain used in this assay is rad18

SMILES	growth inhibition (at 1.2 µM) [%]	growth inhibition (at 3.7 µM) [%]	growth inhibition (at 11.0 µM)	growth inhibition (at 33.0 µM)	growth inhibition (at 100.0 µM)
c1ccc2c(c1)NC(NC1Nc3ccccc3N1)N2	3	10	29%	49%	64%
Nc1ccn(C2OC(CO)C3[O][Sn]([c]4ccccc4)([c]4ccccc4)[O]C32)c(=O)n1 (stereo not given)	3	8	27%	67%	88% (active)
CCN(CC)CC(O)c1ccc2ccc3ccccc3c2c1 (stereo not given)	17	22	27%	38%	59%
C[C@@H]1C[C@H]2[C@@H]3CCC4=CC(=O)C=C[C@]4(C)[C@@]3(Cl)[C@@H](Cl)C[C@]2(C)[C@@]1(O)C(=O)COP(=O)(O)O	-4	-5	1%	7%	7%
CCCCCCCCCCC1CCC(=O)O1 (stereo not given)	-1	1	-1%	7%	97% (active)
CC1(Cl)CC(O)C2(CC1Br)C1(C)OC1C1OC1(Br)C2(C)C (stereo not given)	-15	-7	25%	76% (active)	98% (active)
O=C1C(=O)c2ccccc2C=C1[N+](=O)[O-]	22	54	89% (active)	94% (active)	95% (active)
CC(=O)OCc1ccc(O)c(C=O)c1	-13	9	54%	83% (active)	89% (active)
